Test results reported in PubChem BioAssay (EPA / NIEHS).
Active and inactive are the calls of the source. The calls were made as follows: active = hit-call score of the fitted dose curve at least 0.9, where 1 is the maximum; inactive = score below 0.9.

Experiments:
[1] = read-out: Monokine induced gamma interferon (MIG), CXCL9 (gene 4283); assay: BSK_hDFCGF_MIG: BioMAP Diversity Plus: hDFCGF Assay for Monokine induced gamma interferon (MIG) Biomarker Activity (AID 2283063); conditions: primary human foreskin fibroblasts; actives raise or lower the signal
Method in brief: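 ELISA read-out of MIG from primary human dermal fibroblasts 24 h post-dosing. Gain or loss of signal fitted bidirectionally, DMSO as baseline.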

[2] = read-out: Matrix Metallopeptidase 1 (MMP1), MMP1 (gene 4312); assay: BSK_hDFCGF_MMP1: BioMAP Diversity Plus: hDFCGF Assay for Matrix Metallopeptidase 1 (MMP1) Biomarker Activity (AID 2283064); conditions: primary human foreskin fibroblasts; actives raise or lower the signal
Method in brief: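 Primary human foreskin fibroblasts in the hDFCGF system were dosed with test chemical, and MMP1 was measured by ELISA 24 h later. Values come from bidirectional curve fitting against the DMSO baseline.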

[3] = read-out: Vascular cell adhesion molecule 1 (VCAM1), VCAM1 (gene 7412); assay: BSK_hDFCGF_VCAM1: BioMAP Diversity Plus: hDFCGF Assay for Vascular cell adhesion molecule 1 (VCAM1) Biomarker Activity (AID 2283065); conditions: primary human foreskin fibroblasts; actives raise or lower the signal
Method in brief: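 Primary human foreskin fibroblasts (hDFCGF system) were dosed with chemical and VCAM-1 was measured by ELISA 24 h later. Bidirectional curve fitting used DMSO as negative control and activity baseline.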

[4] = read-out: Plasminogen activator inhibitor-1 (PAI1), SERPINE1 (gene 5054); assay: BSK_hDFCGF_PAI1: BioMAP Diversity Plus: hDFCGF Assay for Plasminogen activator inhibitor-1 (PAI1) Biomarker Activity (AID 2283066); conditions: primary human foreskin fibroblasts; actives raise or lower the signal
Method in brief: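 Human foreskin fibroblast primary cells, 24 h chemical exposure; PAI-1 measured by ELISA. Bidirectional fitting relative to DMSO; parallel cultures stained with SRB for total protein to flag overt cytotoxicity.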

[5] = read-out: Intercellular Adhesion Molecule 1 (ICAM1), ICAM1 (gene 3383); assay: BSK_KF3CT_ICAM1: BioMAP Diversity Plus: KF3CT Assay for Intercellular Adhesion Molecule 1 (ICAM1) Biomarker Activity (AID 2283067); conditions: primary human keratinocytes with fibroblasts; actives raise or lower the signal
Method in brief: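 Human keratinocyte plus foreskin fibroblast primary co-culture was exposed to chemical for 24 h. ICAM-1 was then quantified by ELISA, and the data were fit bidirectionally against DMSO as the negative control and baseline.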

[6] = read-out: Interferon-gamma inducible Protein 10 (IP10), CXCL10 (gene 3627); assay: BSK_KF3CT_IP10: BioMAP Diversity Plus: KF3CT Assay for Interferon-gamma inducible Protein 10 (IP10) Biomarker Activity (AID 2283068); conditions: primary human keratinocytes with fibroblasts; actives raise or lower the signal
Method in brief: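 In a primary skin co-culture of keratinocytes and fibroblasts, IP-10 is quantified by ELISA at 24 h after dosing. SRB staining of parallel wells monitors overt toxicity. Curves are fitted both directions against DMSO.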

[7] = BSK_KF3CT_SRB: Viability Assessment in the BioMAP Diversity Plus: KF3CT Assay (AID 2283069); conditions: primary human keratinocytes with fibroblasts;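 also: total protein by sulforhodamine B staining as a cytotoxicity measure; read 24 h after compound addition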
Method in brief: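 Human primary keratinocyte plus foreskin fibroblast co-culture exposed to chemicals for 24 h. Total protein measured by 0.1% sulforhodamine B staining after 10% TCA fixation, read at 560 nm; bidirectional fitting versus DMSO baseline.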

[8] = read-out: Interleukin-1 alpha (IL1a), IL1A (gene 3552); assay: BSK_KF3CT_IL1a: BioMAP Diversity Plus: KF3CT Assay for Interleukin-1 alpha (IL1a) Biomarker Activity (AID 2283070); conditions: primary human keratinocytes with fibroblasts; actives raise or lower the signal
Method in brief: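 Human keratinocyte plus foreskin fibroblast primary co-culture, sampled 24 h after chemical dosing. IL-1a measured by ELISA; responses fitted bidirectionally against DMSO baseline (negative control), so gain or loss of signal both count.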

[9] = read-out: TIMP metallopeptidase inhibitor 2 (TIMP2), TIMP2 (gene 7077); assay: BSK_KF3CT_TIMP2: BioMAP Diversity Plus: KF3CT Assay for TIMP metallopeptidase inhibitor 2 (TIMP2) Biomarker Activity (AID 2283071); conditions: primary human keratinocytes with fibroblasts; actives raise or lower the signal
Method in brief: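 Co-culture of human primary keratinocytes and foreskin fibroblasts, measured 24 h after chemical dosing. TIMP-2 quantified by ELISA and fitted in both directions relative to DMSO. Cytotoxicity checked in parallel cultures by SRB total-protein staining.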

[10] = read-out: Transforming growth factor beta 1 (TGFb1), TGFB1 (gene 7040); assay: BSK_KF3CT_TGFb1: BioMAP Diversity Plus: KF3CT Assay for Transforming growth factor beta 1 (TGFb1) Biomarker Activity (AID 2283072); conditions: primary human keratinocytes with fibroblasts; actives raise or lower the signal
Method in brief: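 Human keratinocyte/foreskin fibroblast co-culture; TGF-b1 measured by ELISA 24 h after dosing, fitted bidirectionally versus DMSO. Cytotoxicity checked in parallel cultures by total protein (SRB staining, 560 nm).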

[11] = read-out: C-C motif chemokine 2 (Homo sapiens) (UniProt P13500); assay: BSK_KF3CT_MCP1: BioMAP Diversity Plus: KF3CT Assay for Monocyte Chemoattractant Protein 1 (MCP1/CCL2) Biomarker Activity (AID 2283073); conditions: primary human keratinocytes with fibroblasts; actives raise or lower the signal
Method in brief: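 Human keratinocyte plus foreskin fibroblast primary co-culture exposed to chemical for 24 h. MCP-1 levels measured by ELISA. Bidirectional curve fitting relative to DMSO negative control as baseline.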

[12] = read-out: Matrix Metallopeptidase 9 (MMP9), MMP9 (gene 4318); assay: BSK_KF3CT_MMP9: BioMAP Diversity Plus: KF3CT Assay for Matrix Metallopeptidase 9 (MMP9) Biomarker Activity (AID 2283074); conditions: primary human keratinocytes with fibroblasts; actives raise or lower the signal
Method in brief: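 Keratinocyte plus foreskin fibroblast human primary skin co-culture was dosed with chemical and MMP-9 was quantified by ELISA 24 h later. Bidirectional curve fitting used DMSO as negative control and activity baseline.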

[13] = read-out: urokinase plasminogen activator (uPA), PLAU (gene 5328); assay: BSK_KF3CT_uPA: BioMAP Diversity Plus: KF3CT Assay for urokinase plasminogen activator (uPA) Biomarker Activity (AID 2283075); conditions: primary human keratinocytes with fibroblasts; actives raise or lower the signal
Method in brief: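 Human keratinocyte plus foreskin fibroblast primary co-culture exposed to chemical for 24 h. uPA levels were quantified by ELISA, and activity was fitted bidirectionally against a DMSO negative-control baseline.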

CD40, CD40 (gene 958) = assay: BSK_LPS_CD40: BioMAP Diversity Plus: LPS Assay for CD40 Biomarker Activity (AID 2283076); conditions: primary human HUVEC with PBMC; actives raise or lower the signal
Method in brief: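 Primary human umbilical vein endothelial cells co-cultured with peripheral blood mononuclear cells, LPS-stimulated, were dosed with chemical and read 24 h later. CD40 levels were measured by ELISA and fitted bidirectionally against DMSO as negative control and baseline.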

[14] = read-out: Interleukin-8 (IL8), CXCL8 (gene 3576); assay: BSK_LPS_IL8: BioMAP Diversity Plus: LPS Assay for Interleukin-8 (IL8) Biomarker Activity (AID 2283078); conditions: primary human HUVEC with PBMC; actives raise or lower the signal
Method in brief: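 Human umbilical vein endothelial cells co-cultured with PBMC were stimulated with LPS; IL-8 levels were measured by ELISA 24 h after chemical dosing. Activity was fitted bidirectionally against DMSO as negative control and baseline.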

[15] = BSK_LPS_SRB: Viability Assessment in the BioMAP Diversity Plus: LPS Assay (AID 2283079); conditions: primary human HUVEC with PBMC;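 also: total protein by sulforhodamine B absorbance as a cytotoxicity measure; measured one day after compound addition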
Method in brief: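 Human umbilical vein endothelial cells co-cultured with PBMC (LPS system) were dosed for 24 h. Total protein was stained with 0.1% sulforhodamine B after 10% TCA fixation, read at 560 nm, and fitted bidirectionally against DMSO baseline.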

[16] = read-out: Interleukin-1 alpha (IL1a), IL1A (gene 3552); assay: BSK_LPS_IL1a: BioMAP Diversity Plus: LPS Assay for Interleukin-1 alpha (IL1a) Biomarker Activity (AID 2283080); conditions: primary human HUVEC with PBMC; actives raise or lower the signal
Method in brief: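 Human umbilical vein endothelial cells co-cultured with peripheral blood mononuclear cells were LPS-stimulated and exposed to test chemicals for 24 h. IL-1 alpha was quantified by ELISA, with bidirectional curve fitting against DMSO as the negative control and baseline.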

[17] = read-out: Monocyte Chemoattractant Protein-1 (MCP1), CCL2 (gene 6347); assay: BSK_LPS_MCP1: BioMAP Diversity Plus: LPS Assay for Monocyte Chemoattractant Protein-1 (MCP1) Biomarker Activity (AID 2283081); conditions: primary human HUVEC with PBMC; actives raise or lower the signal
Method in brief: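 HUVEC plus PBMC co-culture (human primary cells, LPS system) exposed to test chemical for 24 h; MCP-1 measured by ELISA. Bidirectional curve fitting against DMSO baseline; parallel SRB total-protein staining flags overt cytotoxicity.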

[18] = BSK_LPS_PGE2: BioMAP Diversity Plus: LPS Assay for Prostaglandin E2 (PGE2) Biomarker Activity (AID 2283082); conditions: primary human HUVEC with PBMC; actives raise or lower the signal
Method in brief: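 HUVEC plus human PBMC co-culture stimulated with LPS; secreted PGE2 quantified by ELISA 24 h after chemical dosing. Activity fitted bidirectionally against DMSO baseline; parallel SRB staining (0.1% SRB after 10% TCA fixation, 560 nm) flags overt cytotoxicity.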

[19] = read-out: E-selectin (Homo sapiens) (UniProt P16581); assay: BSK_LPS_Eselectin: BioMAP Diversity Plus: LPS Assay for Eselectin Biomarker Activity (AID 2283077); conditions: primary human HUVEC with PBMC; actives raise or lower the signal
Method in brief: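 Human umbilical vein endothelial cells co-cultured with peripheral blood mononuclear cells under LPS stimulation; E-selectin measured by ELISA 24 h after chemical dosing. Activity fitted bidirectionally against DMSO as negative control and baseline.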

Measured: outcome

Chain of E-selectin (Homo sapiens) (P16581 whole entry, looked up): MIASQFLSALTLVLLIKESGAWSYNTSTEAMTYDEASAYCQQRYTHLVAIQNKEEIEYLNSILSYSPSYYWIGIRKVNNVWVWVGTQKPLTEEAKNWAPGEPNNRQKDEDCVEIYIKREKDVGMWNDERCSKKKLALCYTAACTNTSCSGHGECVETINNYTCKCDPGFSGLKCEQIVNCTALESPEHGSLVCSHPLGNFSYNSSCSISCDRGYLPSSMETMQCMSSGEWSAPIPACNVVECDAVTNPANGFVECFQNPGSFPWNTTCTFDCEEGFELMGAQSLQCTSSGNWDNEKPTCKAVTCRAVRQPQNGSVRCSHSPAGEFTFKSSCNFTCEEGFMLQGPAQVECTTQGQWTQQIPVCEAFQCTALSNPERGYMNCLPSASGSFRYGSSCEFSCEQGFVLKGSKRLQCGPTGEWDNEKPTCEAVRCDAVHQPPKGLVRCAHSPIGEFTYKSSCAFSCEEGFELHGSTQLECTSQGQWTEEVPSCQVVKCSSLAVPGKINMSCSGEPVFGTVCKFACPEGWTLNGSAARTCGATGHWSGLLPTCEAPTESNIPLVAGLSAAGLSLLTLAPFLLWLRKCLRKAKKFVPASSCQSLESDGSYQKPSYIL

O=C1OC(=O)C2C3C=CC(C3)C12 (configuration not stated)
not listed: [19]
inactive: all other assays above

NC(=O)NO
not listed: [4]
inactive: all other assays above

O=P(OC(CCl)CCl)(OC(CCl)CCl)OC(CCl)CCl
not listed: [8]
inactive: all other assays above
